# RORgamma inh: ROR gamma (mouse) transcription inhibition. P51450. Drosophila S2 Gal4-RORgamma UAS-luciferase reporter, 20 h. Potency, µM (highest dose often 53.6 µM), for the others: at the highest dose activity change, negative = inhibition, actives largely listed as inhibitors. hit rate 5.4% among 310,000. AID 2551; further: potency means the concentration at half of the fitted maximal effect; on the % scale 0 is the no-effect control and ±100 the full control effect; nearly all actives have a fitted effect of over 60% in size
# Target sequence (P51450 whole entry, looked up, the tested form may be a part): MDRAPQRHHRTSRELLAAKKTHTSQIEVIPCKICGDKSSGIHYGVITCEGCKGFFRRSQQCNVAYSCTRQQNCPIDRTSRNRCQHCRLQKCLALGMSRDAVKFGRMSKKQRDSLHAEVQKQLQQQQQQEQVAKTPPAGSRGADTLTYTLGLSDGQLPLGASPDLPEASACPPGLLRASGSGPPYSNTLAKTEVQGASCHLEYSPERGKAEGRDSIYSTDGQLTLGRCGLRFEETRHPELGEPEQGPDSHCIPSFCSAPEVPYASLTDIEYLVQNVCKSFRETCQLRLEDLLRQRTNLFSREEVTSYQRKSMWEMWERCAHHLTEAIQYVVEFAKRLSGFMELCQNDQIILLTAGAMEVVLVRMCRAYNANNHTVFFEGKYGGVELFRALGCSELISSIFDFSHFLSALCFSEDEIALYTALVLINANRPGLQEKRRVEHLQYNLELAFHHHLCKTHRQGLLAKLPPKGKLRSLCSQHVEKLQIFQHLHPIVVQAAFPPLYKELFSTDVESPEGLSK
#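 ROR gamma transcriptional activity was tracked as Gal4-UAS luciferase output in stably transfected Drosophila Schneider cells, with compound added 1 hr before 700 uM copper sulfate induction and a 20 hr ambient-temperature incubation.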
# ERG Ets-DNA blk: blocks human ERG Ets domain binding to DNA. P11308. fluorescence polarization, His-ERG Ets domain / labelled DNA. Potency, µM (highest dose often 76.9 µM), for inactives: at the highest dose FP activity, negative = inhibition, usual class: inhibitors. hit rate 0.028% among 370,000; active means well fitted inhibition curve with a large enough effect in the polarisation, with a control signal flat; inconclusive means small, poorly fitted or top-dose-only effect, or effect the other way, or a change in a side signal; inactive means no such curve, though single readings can be large or run the other way; the % refers to the polarisation;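 further: polarization taken with two DNA probes labelled with fluorescein and Texas red; potency means the concentration at half of the fitted maximal effect; % of control where 0% means no effect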
#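 His-tagged ERG Ets domain (1 uM in the protein solution; 300mM KCl, 50mM Tris-HCl, 1mM EDTA, 1mM DTT, pH 7.5) received compound, then a probe mix of 5 nM fluorescein-DNA and 100nM Texas-615-DNA. Fluorescence polarization was read for both dyes.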
# Giardia kill: Giardia lamblia killing. Giardia lamblia trophozoite viability. activity change, % at 7.66 µM, hits read low. hit rate 0.15% among 340,000. AID 540267; in the data active means activity change below about -80%; inconclusive means between about -30% and that limit;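 further: parasites exposed to compound for two days anaerobically before the ATP read; on the % scale 0 is the no-effect control and ±100 the full control effect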
#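 Trophozoites 100 cells/well + cpd; 48 hrs, 37 deg C, anaerobic. ATPLite 1-Step added, 15-30 min RT, luminescence read (ATP-based viability).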
# a7 integrin act: activators of alpha7 integrin expression for muscular dystrophy | alpha7betagal myoblasts, beta-gal FDG fluorescence, 48 h | Potency, µM (series often up to 38.3 µM), without a hit: at the top dose activation, most hits filed as activators | hit rate 0.064% among 350,000 | AID 624291;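 further: potency means the concentration at half of the fitted maximal effect; 100% = response of the positive control SU9516; nearly all actives have a fitted effect of over 60% in size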
#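 Alpha7betagal+/- myoblasts (passage 13) were plated 16-24 hr, then exposed to compounds (1:260 dilution of DMSO stock) for 48 hours at 37C. After MPER lysis, β-galactosidase reporter activity was read as FDG fluorescence (ex 480/em 540) after 30 minutes.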
# Gal4-VP16 FLuc: counter-screen for ROR gamma inhibitors: Gal4-VP16 reporter; Potency, µM (top dose mostly 53.6 µM), for inactives: at the highest dose activity, negative = inhibition, actives largely listed as inhibitors; hit rate 3.5% among 310,000; Drosophila S2 Gal4-VP16 UAS-luciferase, luminescence, 20 h; AID 2546;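 further: Gal4-VP16 expression switched on by copper sulfate through the metallothionein promoter; potency means the concentration at half of the fitted maximal effect; on the % scale 0 is the no-effect control and ±100 the full control effect; nearly all actives have a fitted effect of over 50% in size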
# Numbers without * were called inactive; ? = inconclusive; . = no result shown; ! = not confirmed by another sample; [ ] = another dose, or the depositor's remark. The full list was thinned out, with hits kept by preference. Unless noted, the call rests on the fitted dose curve; in most records, active means well fitted curve in the direction sought with a large enough effect; inconclusive means small, poorly fitted or top-dose-only effect, or another doubt; inactive means no such curve, though single readings can be large; an effect the other way counts as inactive or inconclusive.
SMILES,RORgamma inh,ERG Ets-DNA blk,Giardia kill,a7 integrin act,Gal4-VP16 FLuc
O=C(NNC(=O)c1cccnc1SCc1cccc([N+](=O)[O-])c1)c1ccc(F)cc1,?,8.5%,-9.5,-54.4%,?
O=C(NNc1nc2ccccc2s1)c1ccc(F)cc1,0.562µM*,7.9%,-2.8,-0.4%,1.26µM*
O=S(=O)(c1ccc(NC(=S)N/N=C/c2c3ccccc3cc3ccccc23)cc1)N1CCOCC1,?,8.8%,35.5,-23.4%,7.08µM*
CC(C)[C@@H](CC(=O)N[C@@H]1CCCC[C@H]1C(=O)N[C@H](CC(=O)N[C@@H](CCC(=O)O)CC(=O)O)Cc1ccccc1)NC(=O)C[C@H](Cc1ccccc1)NC(=O)[C@@H]1CNCC[C@H]1N,-12.5%,.,.,.,0.4%
CCn1nnc2cc(C(=O)NCCc3ccccc3F)ccc21,?,0.0%,?,8.1%,11.2µM*
CNc1c(NC(=O)c2cc(OC)cc(OC)c2)c(=O)oc2ccccc12,.,7.1%,.,.,.
CCN1CCN(C(c2cccs2)C(C)NC(=S)Nc2cccc(C)c2C)CC1 (centres undefined),11.2µM*,-7.9%,-5.3,18.3%,-3.2%
Clc1nnc(N/N=C/c2ccccc2)c2ccccc12,10µM*,-6.1%,9.1,2.5%,?
BrC(=C\c1ccccc1)/C=N/N1CCN(c2ccccn2)CC1,?,6.5%,12.2,9.5%,?
CC(=O)Nc1ccc(NC(=O)CSc2nc3ccccc3o2)cc1,15.7%,-10.5%,2.2,-17.9%,-1.6%
Cc1ccc(NC(=O)CC(C)S(=O)(=O)c2ccc3c(c2)NC(=O)CO3)c(C)c1 (centres undefined),.,1.9%,.,.,.
CN1C(=O)/C(=C/c2ccccc2OCc2ccccc2F)NC1=S,1.58µM*,2.2%,-4.9,38.4%,-23.6%
Oc1ccc(NCc2cccc(OCc3ccc(F)cc3)c2)cc1,10µM*,?,-0.9,-41.0%,?
CN(C(=O)c1cc2n(n1)C(C(F)(F)F)CC(c1ccco1)N2)c1ccc(OC(F)(F)F)cc1 (centres undefined),?,3.7%,-12.4,-7.9%,17.8µM*
Cc1cc(C)n(-c2nc3ccccc3nc2N2CCCCCC2)n1,11.2µM*,-3.6%,1.1,23.9%,-12.3%
O=C(Nc1ccccc1)c1ccc(CN2CCc3ccccc3C2)cc1,36.6%,-1.4%,5.7,-1.3%,20.5%
O=C(C1CCC(Cn2c(=S)[nH]c3ccccc3c2=O)CC1)N1CCN(c2ccccn2)CC1 (centres undefined),5.62µM*,12.4%,-1.5,-13.8%,?
Cc1ccc(-c2[nH]ncc2CNC(C)c2ccccc2)cc1 (centres undefined),.,.,14.2,.,.
COc1ccc(-c2cn[nH]c2-c2ccc(OCc3ccccc3)cc2O)cc1,6.31µM*,2.2%,-0.4,-50.0%,?
CCCc1cc(=O)[nH]c(N/N=C/C=C\c2ccccc2)n1,7.08µM*,-7.8%,0.2,0.0%,3.6%[10 µM]
Cc1[nH]n(-c2ccccc2)c(=O)c1C=Nc1ccc(S(=O)(=O)NC(N)=O)cc1,-10.3%,?,3.7,75.7%,-20.3%
S=c1[nH]nc(COc2ccccc2)n1/N=C/c1c(Cl)cccc1Cl,3.55µM*,10.0%,?,5.8%,-29.3%
C=CCOc1ccc(C2NC(=S)NC3=C2CCc2ccccc23)cc1 (centres undefined),3.55µM*,4.3%,0.6,25.7%,12.6µM*
CCc1c2c(nc3ccc(OC(=O)N4CCC(N5CCCCC5)CC4)cc13)-c1cc3c(c(=O)n1C2)COC(=O)C3(O)CC (centres undefined),-31.3%,.,.,.,-19.1%
CC(C)c1ccc2[nH]c(O)c(N=NC(=S)NCCc3ccccc3)c2c1,2µM*,2.8%,-24.8,-48.1%,2.24µM*
SMILES,RORgamma inh,ERG Ets-DNA blk,Giardia kill,a7 integrin act,Gal4-VP16 FLuc
Cc1[nH]n(C(N)=S)c(=O)c1N=Nc1ccc(S(=O)(=O)N2CCCCCC2)cc1,0.891µM*,-0.5%,0.5,9.8%,2.51µM*
Cc1cccnc1NC(=S)NC(=O)c1oc2ccccc2c1C,2µM*,2.8%,-11.3,31.1%,6.31µM*
CCOC(=O)C(C(=O)OCC)C(Nc1cccc(Br)c1)c1ccccc1 (centres undefined),11.2µM*,-15.7%,11.3,-34.5%[7.66 µM],?
CCCCC(=O)Nc1cc(C(=O)NCCc2ccccc2)ccc1Cl,5.7%,.,7.4,6.6%,-24.8%
O=C(N/N=C/c1ccncc1)c1cccc([N+](=O)[O-])c1,7.4%,.,.,.,-1.9%
Cc1ccc(NC(=O)CC2SC(=NC3CCCCC3)NC2=O)cc1 (centres undefined),40.1%,0.9%,-16.4,11.7%,-14.7%
Cc1cccc(C)c1NC(=O)[C@H](C)N,7.6%[2.98 µM],.,.,.,3.3%[17 µM]
O=C(N/N=C(\Cc1ncc[nH]1)c1ccccc1)c1ccccc1,11.2µM*,.,.,.,-9.0%[10 µM]
c1ccc(-c2noc(-c3ccno3)n2)nc1,23.1%,11.6%,19.2,-13.7%,-1.3%
CC(C)(C)N1C(=O)[C@H]2[C@H]3[C@H](O)[C@H](O)C/C(=N/OC[C@@H](O)COCc4ccco4)[C@H]3CC[C@@H]2C1=O,-14.6%[10 µM],.,.,.,3.2%[10 µM]
Cc1nc(N)sc1C(=O)N/N=C/c1c[nH]c2ccccc12,30.5%,.,8.9,-13.5%,1.1%
CCOC(=O)CSCc1nc(-c2ccc(Cl)cc2)oc1C,10µM*,-5.0%,3.4,14.5%,?
COC(=O)c1ccc(-c2ccc(C3C4C=CCC(C)C4C(=O)N3Cc3ccccc3)c(F)c2)cc1 (centres undefined),31.0%,.,17.8,.,2.2%
Cc1cc2nn(-c3ccccc3)nc2cc1NC(=O)COc1ccc(Cl)cc1,.,0.2%,.,.,.
Cc1cc(=O)[nH]c(N/N=C/c2ccc(OC(=O)c3ccco3)cc2)n1,-3.6%[10 µM],1.1%,-5.9,33.3%,-8.4%
O=C1CC(Sc2nnnn2-c2ccccc2)C(=O)N1c1cccc(Cl)c1 (centres undefined),3.55µM*,0.6%,-8.9,-69.0%,3.16µM*
CCc1ccc(/C=N/NC(=O)c2cc(-c3ccccc3OC)nc3ccccc23)s1,3.98µM*,7.6%,1.8,-12.5%,4.47µM*
O=C(Nc1ccccc1Cl)C1CCCN(S(=O)(=O)c2ccc(-n3cnnn3)cc2)C1 (centres undefined),?,2.9%,6.0,40.8%,-9.0%
CC(=O)Nc1nonc1NC(=O)CSc1nc2ccccc2o1,0.794µM*,-4.2%,-4.2,-0.9%[7.66 µM],3.98µM*
CCOc1ccc(C2NC(=O)C(C#N)=C(S)N2c2ccc(C)cc2)cc1OC (centres undefined),14.1µM*,7.6%,10.4,-7.2%,?
CC(C)(C)CC(=O)NC(=S)NCc1ccco1,4.47µM*,12.0%,-15.9,-11.9%,?
FC(F)Oc1ccccc1NC(=S)NCCc1ccccc1,.,6.4%,-13.6,5.5%,.
N#CCN1C(=S)N=C(Nc2cccc(Cl)c2)C12CCCCC2,2.82µM*,3.6%,-13.6,4.8%,?
COC(=O)c1ccccc1NC1=C/C(=N\S(=O)(=O)c2cccs2)c2ccccc2C1=O,27.0%,14.2%,8.2,2.6%,?
COc1cc(/C=N/Nc2nc(=O)[nH]nc2C)cc(OC)c1O,-32.5%,-1.5%,20.8,21.3%,-14.0%[10 µM]
O=C(C1CCC(Cn2c(=S)[nH]c3ccccc3c2=O)CC1)N1CCN(c2ccccc2)CC1 (centres undefined),.,1.9%,9.3,-53.4%,.

# High-throughput results from PubChem BioAssay.
